The results in this text go back to PubChem BioAssay AID602449 (Sanford-Burnham Center for Chemical Genomics, 2012).

Where “and” joins values, the source holds several entries; their conditions need not be identical. Identical values can stand only once. Out of some 360,000 compounds screened, about 5,000 (1.4%) were called active.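 How the source made its calls: active means inhibition of 50% or more, scaled per plate between neutral and stimulator controls; inactive means the rest.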 This excerpt belongs to a sample that is enriched for actives. Some compounds were tested as several samples or in several runs, with calls that do not always agree.

This assay is described as follows: blockers of Ca2+-induced mitochondrial swelling – biochemical, isolated mouse mitochondria, absorbance, primary screen (AID 602449).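 Further: 0% = DMSO wells given calcium and 100% = 1 mM EGTA wells.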 As to conditions: 30 min, at 10 µM, stronger effect = higher value.
As usually defined, the inhibition is the change of the read-out against control, counted positive when it falls. In the case of `O=C(NC(Cc1c[nH]c2ccccc12)C(=O)O)/C(=C/c1ccco1)NC(=O)c1ccccc1` (stereo not given), the inhibition was -1% (inactive).

On to `COc1ccc(-c2nc3cc(C)ccn3c2NC2CCCCC2)cc1SC1CCCCC1`, for which the inhibition was 14.7% (inactive) and 55.4% (active).

For the molecule `O=C(Cc1ccccc1)Nc1c(C(=O)N2CCCCCC2)cnn1-c1ccccc1`, the inhibition is -1.2% (inactive).

For `O=C(COc1ccccc1F)NNC(=O)c1cc(Br)ccc1Cl`, the inhibition was -1.8% (inactive).

On to `CCOc1ccc(OCC(=O)Nc2c3c(nn2C(C)(C)C)CS(=O)(=O)C3)cc1`, for which the inhibition is 1.2% (inactive).

Turning to `O=C(COc1ccc(S(=O)(=O)N2CCOCC2)cc1Cl)N1CCOCC1`, the inhibition was 0.5% (inactive).

As to `COCCNc1nc(NCc2ccc(NC(C)=O)cc2)c2sccc2n1`, the inhibition is -1.4% (inactive).

Consider `C=CCOc1ccccc1CNn1c(C)n[nH]c1=S`, for which the inhibition is -0.7% (inactive).

Take `CCCCCCc1cc2cc(-c3nnc(-c4ccccc4)o3)c(=O)oc2cc1O`: the inhibition is 96.2% (active).

Turning to `CCO[C@H]1OC(C(=O)O)=C[C@@H](C2CCCCC2)[C@@H]1CCCO`, the inhibition is -1.5% (inactive).

On to `O=C(Nc1cc(S(=O)(=O)N2CCOCC2)ccc1Cl)c1cc(=O)c2ccccc2o1`, for which the inhibition was -1.5% (inactive).

For the molecule `COC(=O)/C(C#N)=C/c1occc1C`, the inhibition is 1.6% (inactive).

With `Cc1ccc(NC(=O)c2ccc(Oc3ncccn3)cc2)cc1`, the inhibition is 0.4% (inactive).

On to `Cc1ccc(C(=O)Nc2nnc(C3=COCCO3)o2)cc1C`, for which the inhibition is -0.8% (inactive).

For the molecule `CC(=O)c1c(C)oc2ccc(NS(=O)(=O)c3ccccc3)cc12`, the inhibition is -0.4% (inactive).

As to `CCOC(=O)Nc1ccc2c(c1)N(C(=O)CCN1CCN(CCO)CC1)c1ccccc1CC2`, the inhibition is 0.2% (inactive).

Take `CN(Cc1cccnc1)C(=O)c1cc(COc2ccc3ncccc3c2)on1`: the inhibition is 98.2% (active).

As to `CN1CCC(N(C)C(=O)c2ccc(Cl)c(S(=O)(=O)Nc3ccc(Cl)cc3)c2)CC1`, the inhibition is -0.7% (inactive).

On to `CCCNC(=O)NCc1ccc(N2CCCC2=O)cc1`, for which the inhibition was 2.2% (inactive).

As for `O=C(CSc1n[nH]c(-c2cccnc2)n1)Nc1ccc(Cl)cc1`, the inhibition was 1.2% (inactive).

Consider `C=C(C)c1cccc(C(C)(C)NC(=O)NCCN(CC)CC)c1`, for which the inhibition is 1.1% (inactive).

On to `CCOC(=O)C1(Cc2ccc(O)cc2)NC(c2ccccc2F)C2C(=O)N(C)C(=O)C21` (stereo not given), for which the inhibition is -1.2% (inactive).

Take `COc1ccc(-c2nc3cnccn3c2NC2CCCCC2)cc1-c1cccc(Cl)c1`: the inhibition is 2% (inactive) and -0.2% (inactive).

Consider `CCCCOc1ccc(CSC(=N)N)cc1[N+](=O)[O-]`, for which the inhibition was 112% (active).

For `O=C(c1ccc(Br)o1)N(c1ccccn1)C1CCCCC1`, the inhibition was 8.3% (inactive).
